Source: PubChem
The sample as a whole holds a higher share of hits than the screen did.
Methyltransferases: Primary Screen for Target Class Profiling of Small Molecule Inhibitors of Methyltransferases; AID 1745853, 2022; purified enzyme, MTase-Glo SAH luminescence; hits give low values; calls only at 40 µM; 3.9% of 25,000 active; call rule not given here
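Each enzyme was reacted with SAM and its substrate, with compounds tested once at 40 uM; SAH formed was read by MTase-Glo luminescence.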
Each line names hits and unclear results; the compound was inactive in the other large screens.

CC(C)(C)c1ccc(S(=O)(=O)/C=C/C#N)cc1	Methyltransferases active
CN(C)C/C=C/C(=O)Nc1ccc(C(=O)Nc2cccc(Nc3ncc(Cl)c(-c4c[nH]c5ccccc45)n3)c2)cc1	Methyltransferases active
Cc1noc(-c2ccncc2)c1C(=O)NCCCCc1ccccc1	none
CC1CCC2(C(=O)OC3OC(CO)C(O)C(O)C3O)CCC3(C)C(=CCC4C5(C)CC(O)C(O)C(C)(C(=O)O)C5CCC43C)C2C1(C)O (configuration not stated)	none
O=C(Nc1ccccc1F)N1Cc2c(sc3c2CCCC3)-n2cccc2C1c1ccc(F)cc1 (configuration not stated)	none
Cc1ccc(CN2C(=O)c3ccc(-c4ccco4)n3CC2(C)C(=O)NC2CCCCC2C)cc1 (configuration not stated)	none
O=C(Nc1ccc(F)c(Cl)c1)N1CCn2cccc2C1Cc1ccccc1 (configuration not stated)	Methyltransferases active
COc1cc(CC(COC2OC(CO)C(O)C(O)C2O)c2cc(/C=C/CO)cc(OC)c2O)ccc1O (configuration not stated)	none
CC1(C(=O)NCc2ccccc2)Cn2c(ccc2-c2ccco2)C(=O)N1Cc1ccccc1 (configuration not stated)	none
CCc1cc(C(=O)N2CC[C@@H]3[C@@H](CCC(=O)N3CCN)C2)n(C)n1	none
CC1(C(=O)NC2CCCCCC2)Cn2c(cc3occc32)C(=O)N1Cc1cccc(Br)c1 (configuration not stated)	none
CC(C)CNC(=O)c1ccc2c(=O)n(C(C)C)c3nn(Cc4c(F)cccc4Cl)c(=O)n3c2c1	none
COc1ccc(CNC(=O)Cn2nc3n(CCc4ccccc4)c(=O)c4ccccc4n3c2=O)cc1	none
CC12CCC3c4ccc(OC5OC(C(=O)O)C(O)C(O)C5O)cc4CCC3C1CCC2O (configuration not stated)	none
COc1ccccc1Oc1ncccc1CNCc1c(F)cccc1Cl	none
CCOc1ccc(NC(=O)N2CCn3cccc3C2C(C)C)cc1 (configuration not stated)	none
Nc1nc(Nc2ccc3c(c2)CCC(N2CCCC2)CC3)nn1-c1cc2c(nn1)-c1ccccc1CCC2 (configuration not stated)	Methyltransferases active
O=C(CCc1nnc2n(Cc3ccc(Cl)cc3)c(=O)c3ccccc3n12)NCc1ccc(F)cc1	none
Cc1ccc(CCNC(=O)C2CCN(c3cc(C(F)(F)F)ncn3)CC2)cc1	none
C=C1CC[C@@H](O)[C@]2(C)C[C@H]3OC(=O)C(=C)[C@H]3CC12 (some centres not stated)	none
O=C(CCc1nnc2n(CCc3ccccc3)c(=O)c3ccccc3n12)N1CCC(N2CCCCC2)CC1	Methyltransferases active
CC(C)CCNC(=O)c1cc2n(n1)CC(C)(C(=O)NC1CCCC1)N(C)C2=O (configuration not stated)	none
COc1cccc(CNC(=O)Nc2cccc(-c3ccc(N4CCCCC4)nn3)c2)c1	none
Cc1cc(F)ccc1NC(=O)Cn1c(=O)oc2cc(S(=O)(=O)N3CC(C)CC(C)C3)ccc21 (configuration not stated)	none
Cc1noc(C)c1S(=O)(=O)N1C[C@@H](C(=O)O)[C@H](c2ccccn2)C1	none
COC(=O)C(CC1(O)c2ccccc2N2C(=O)C(CC(C)C)NC21)n1cnc2ccccc2c1=O (configuration not stated)	none
COc1c(-c2ccc(O)cc2)cc(OC)c2c1oc1cc(O)c(OC3OC(CO)C(O)C3O)cc12 (configuration not stated)	none
CC(=O)O[C@H]1C[C@@H](O)C(C)(C)C2C[C@@H](OC(C)=O)[C@]3(C)C(CC[C@@]4(C)[C@H](c5ccoc5)OC(=O)[C@H]5O[C@]543)[C@]21C (some centres not stated)	none
COc1ccc2c(c1)CCC1C2CC[C@@]2(C)C1CC[C@@H]2NCCCCCCN1C(=O)CCC1=O (some centres not stated)	none
CN1CCC(NC(=O)CC2(Cc3ccccc3)C(=O)N(C)c3ccccc32)CC1 (configuration not stated)	none
COc1cc(-c2nc(N[C@H](CO)Cc3ccccc3)ccc2C(=O)NCCOc2ccccc2)cc(OC)c1OC	none
NC(N)=NC(=O)c1nc(Cl)c(N2CCCCCC2)nc1N	none
O=c1c2ccccc2n2c(-c3cccc(Cl)c3)nnc2n1CCc1ccccc1	none
C=Cc1cc(O)cc2nc(-c3ccc(O)c(F)c3)oc12	Methyltransferases active
NC(=O)C1CCN(C(=O)CCc2nnc3n(Cc4ccc(F)cc4)c(=O)c4ccccc4n23)CC1	none
Cc1cc(F)ccc1NS(=O)(=O)c1cc2c(cc1C)n(C)c(=O)n2C	none
COc1cc(/C=C/C(=O)OC[C@H]2O[C@H](O[C@]3(CO)O[C@H](CO)[C@@H](O)[C@@H]3O)[C@H](O)[C@@H](O)[C@@H]2O)cc(OC)c1O	none
CC(C)Cn1c(=O)c2ccc(C(=O)NC(C)C)cc2n2c(=O)n(CC(=O)Nc3ccccc3F)nc12	none
COc1ccc(NC(=O)CSc2nnc3n(CCC(C)C)c(=O)c4ccccc4n23)cc1	none
c1ccc(CNc2nc(-c3ccccc3)no2)cc1	none
O=C1Cc2c([nH]c3ccc(Br)cc23)-c2ncccc2N1	Methyltransferases active
Oc1cc(O)cc(/C=C/c2ccc(O)c(O)c2)c1	Methyltransferases active
COc1cc2c(cc1O)CC[C@H]1[C@@H]2CC[C@]2(C)[C@H](O)CC[C@@H]12	Methyltransferases active
CCOc1ccc(CNC(=O)c2cc3n(n2)CC(C)(C(=O)NC2CCCC2)N(CC)C3=O)cc1 (configuration not stated)	none
COCc1ccc(C(=O)N2CCN(CCO)CC(O)C2)cc1 (configuration not stated)	none
